Among all 310,000 compounds or so, about 14,000 (4.5%) showed an effect of 50% or more. The effect is printed as a negative number. This is one part of a sample in which strong results are shown more often than they occur.
target: human ether-à-go-go-related gene (hERG) potassium channel (human, UniProt Q12809); experiment: primary screen, population patch clamp on CHO cells stably expressing hERG; higher = less effect of the substance
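Further: peak tail current of the secondary pulse compared with the same well before compound.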

Chain of human ether-à-go-go-related gene (hERG) potassium channel (Q12809 whole entry, looked up): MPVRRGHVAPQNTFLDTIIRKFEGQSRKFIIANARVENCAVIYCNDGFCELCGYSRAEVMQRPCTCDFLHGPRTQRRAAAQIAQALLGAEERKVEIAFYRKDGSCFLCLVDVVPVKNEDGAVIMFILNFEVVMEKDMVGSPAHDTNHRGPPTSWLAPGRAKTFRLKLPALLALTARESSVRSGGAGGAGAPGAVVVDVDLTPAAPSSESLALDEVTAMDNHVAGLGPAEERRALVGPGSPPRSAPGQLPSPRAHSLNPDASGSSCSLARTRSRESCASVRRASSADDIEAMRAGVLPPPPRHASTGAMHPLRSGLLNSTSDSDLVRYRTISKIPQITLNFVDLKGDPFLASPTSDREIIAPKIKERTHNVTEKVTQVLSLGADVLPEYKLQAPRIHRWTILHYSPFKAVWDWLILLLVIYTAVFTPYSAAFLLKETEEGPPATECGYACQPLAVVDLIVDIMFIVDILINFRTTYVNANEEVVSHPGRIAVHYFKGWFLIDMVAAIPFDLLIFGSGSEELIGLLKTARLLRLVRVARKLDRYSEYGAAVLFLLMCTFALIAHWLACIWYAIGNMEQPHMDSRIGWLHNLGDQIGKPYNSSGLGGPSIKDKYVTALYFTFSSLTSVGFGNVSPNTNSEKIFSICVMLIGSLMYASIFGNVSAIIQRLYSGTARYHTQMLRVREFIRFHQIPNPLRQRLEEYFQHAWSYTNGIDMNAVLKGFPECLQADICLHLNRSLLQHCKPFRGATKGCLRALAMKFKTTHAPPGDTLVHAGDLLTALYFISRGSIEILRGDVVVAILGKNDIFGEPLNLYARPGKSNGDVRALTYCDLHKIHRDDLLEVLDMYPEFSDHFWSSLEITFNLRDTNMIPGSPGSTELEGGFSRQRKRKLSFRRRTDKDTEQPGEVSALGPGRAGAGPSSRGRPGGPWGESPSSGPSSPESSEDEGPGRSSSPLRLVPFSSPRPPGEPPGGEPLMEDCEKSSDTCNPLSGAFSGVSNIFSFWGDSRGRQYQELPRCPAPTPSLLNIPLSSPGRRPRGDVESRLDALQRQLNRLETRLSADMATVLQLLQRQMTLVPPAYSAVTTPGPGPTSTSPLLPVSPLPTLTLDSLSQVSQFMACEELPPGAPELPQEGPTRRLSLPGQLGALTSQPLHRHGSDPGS

SMILES	hERG current change (%, negative = inhibition) at 10uM
O=C(CSc1ccc(Cl)cc1)N1CCC(c2nc3ccccc3s2)CC1	-59.7%
Cc1ccc2nc(NC(=O)Cn3nc(C)c([N+](=O)[O-])c3C)sc2c1	-23.5%
Cc1cccn2c(=O)c(/C=C(\C#N)S(=O)(=O)c3ccccc3)c(N3CCN(c4ccccc4)CC3)nc12	9.12%
CCOC(=O)C1CCN(C(=O)c2cccc(S(=O)(=O)N3CCc4ccccc43)c2)CC1	-56.4%
CCC(CC)C(=O)Nc1ccc(Nc2ccccc2)cc1	8.32%
C=C(C)CNC(=S)N/N=C(\C)c1ccc(-n2ccnc2)cc1	-37.7%
OC1CCCN(Cc2cn(Cc3ccccc3)nc2-c2cc3ccccc3o2)C1 (stereo not shown)	-44.7%
O=C(Nc1oc2ccccc2c(=O)c1-c1ccc(Br)cc1)c1ccco1	-52.5%
O=C1c2ccccc2C(=O)N1OCCOCCOCCON1C(=O)c2ccccc2C1=O	-29.2%
CC1CCN(CC(O)CN2c3ccccc3Sc3ccccc32)CC1 (stereo not shown)	-59.2%
Nc1cc(=O)[nH]c(SCC(=O)Nc2ccccc2Sc2ccc(Cl)cc2)n1	14.5%
O=C(N/N=C/c1cccc([N+](=O)[O-])c1)c1ccc2c(c1)OCCO2	7.63%
COc1cc2ccccc2cc1C(=O)N1CCCCC1	-0.827%
N/C(=N\OC(=O)c1ccc(F)cc1)c1ccc(Br)cc1	15.4%
O=C(c1ccc(F)c(S(=O)(=O)N2CCOCC2)c1)N1CCN(c2ccc(F)cc2)CC1	-60.5%
O=C(CSc1cc([N+](=O)[O-])cc(S(=O)(=O)Cc2ccccc2)c1)NC1CC1	-9.88%
CCCn1c(N)c(N(CCOC)C(=O)c2cccc(S(=O)(=O)N3CCCc4ccccc43)c2)c(=O)[nH]c1=O	3.29%
O=C(C1CCC1)N1CCN(S(=O)(=O)c2ccc([N+](=O)[O-])cc2)CC1	-62.6%
COc1ccccc1N1CCN(c2ccc([N+](=O)[O-])cn2)CC1	0.823%
CC1(C)CC(=O)C(N=Nc2ccc(F)cc2)=C(O)C1	-4.21%
CC(C)(C)c1ccc(/C=C/C(=O)NCCCn2ccnc2)cc1	-46.5%
Cc1c(C#N)c(N)nc(Cl)c1C#N	25.9%

SMILES	hERG current change (%, negative = inhibition) at 10uM
Cc1ccc(/C=N/NC(=O)c2cc(-c3cccnc3)nc3ccccc23)cc1	-5.06%
CCOc1ccc(S(=O)(=O)NCCC(=O)NCc2cccnc2)cc1	4.31%
COc1ccccc1N1CCN(Cc2nnnn2CCc2ccccc2)CC1.Cl	8.3%
COc1ccc(C2C3(C#N)C(N)=NC(OC)(OC)C23C#N)cc1 (stereo not shown)	-53.4%
O=C(Nc1ccccc1F)c1ccc(CN2CCN(c3ccccc3)CC2)cc1	-70.7%
Cc1nn2c(=O)cc(CSc3ccccc3NC(=O)c3ccccc3F)nc2s1	-3.29%
N=c1n(CC(=O)c2ccc(Br)cc2)c2ccccc2n1Cc1ccccc1.[Br-]	-9.25%
Cc1cc(=O)oc2c3c(cc(OCC(=O)NCC(=O)O)c12)OC(C)(C)CC3	19%
Cc1ccc(NS(=O)(=O)c2cccc(C(=O)NCC(c3ccco3)N3CCCC3)c2)cc1 (stereo not shown)	-47.4%
O=C(Nc1ccc(F)cc1)N1CCN(CCc2ccccc2)CC1	-52.3%
Cc1cc(NC(=O)CSCc2ccc([N+](=O)[O-])cc2)no1	-1.21%
CC1CCN(C(=O)CN(C2CCCCC2)S(C)(=O)=O)CC1	1.15%
O=C(Nc1ccc2c(c1)OCO2)c1ccc(CN2CCOCC2)cc1	10.1%
OC(COc1ccc(OCc2ccccc2)cc1)CN1CCCCC1 (stereo not shown)	-39.6%
CCC(C)(C)n1nnnc1C(c1cc2ccc(C)cc2[nH]c1=O)N(Cc1cccnc1)Cc1ccco1 (stereo not shown)	-60.6%
CN=c1scc(C)n1/N=C/c1cc(Br)c(O)c(OC)c1	15.8%
Cc1ccc(S(=O)(=O)N2CCN(Cc3nc4ccccc4[nH]3)CC2)cc1C	-45.1%
Br.Cc1ccccc1Cn1c(=N)n(CC(=O)c2ccc([N+](=O)[O-])cc2)c2ccccc21	-32.6%
CC(=O)N1c2ccc(Cl)cc2C2OCCC2C1c1ccco1 (stereo not shown)	9.11%
O=C(NCCN1CCOCC1)c1ccc(CSCc2cccc(Cl)c2)o1	-43.7%
CCC(C)NC(=O)CSc1nc2ccsc2c(=O)n1-c1ccc(OC)cc1 (stereo not shown)	-3.72%
Cc1ccc2c(c1)c1c3n2CCN(CC(N)=O)C3CCC1 (stereo not shown)	25.6%

SMILES	hERG current change (%, negative = inhibition) at 10uM
CN(C)S(=O)(=O)c1cccc(NC(=S)NC2CCCCC2)c1	6.69%
CCCn1c2ccccc2c2cnn(CC(=O)NC3CCC(C)CC3)c(=O)c21 (stereo not shown)	9.11%
CCCCCNc1nc(NCCCO)c(C#N)c2c1CN(C)CC2	-75.2%
Oc1c(Br)cc(Br)cc1C=Nc1ccc2c(c1)OCCO2	14.9%
COc1cccc(CC2(CO)CCCN(Cc3cc(F)ccc3-n3cccn3)C2)c1 (stereo not shown)	-77.3%
O=C(NCC(=O)N(CCN1CCOCC1)C(C(=O)NC1CCCC1)c1cccs1)c1ccco1 (stereo not shown)	-0.929%
CN1CCN(c2ccccc2NC(=O)COc2ccccc2)CC1	-48.4%
CCCn1c(=O)c(C(=O)NCc2ccccn2)c(O)c2ccccc21	-11.1%
CCCN1CCC(=O)N(CCSc2ccc(OC)cc2)CC1	-45.4%
O=C(NCc1ccccc1)C1c2ccccc2Oc2ccccc21	7.83%
CC(=O)Nc1ccc(S(=O)(=O)NCCSCc2ccccc2Cl)cc1	2.92%
CCOc1cc2c(cc1OCC)-n1cccc1C(c1cccc(F)c1)NC2.Cl (stereo not shown)	-14.8%
O=C(CN1CCN(c2ccc(F)cc2)CC1)Nc1nccs1	-1.39%
CC(C)(C)c1ccc(C(=O)NC2CCN(Cc3ccccc3)CC2)cc1	-65.3%
COc1ccc(CNC(=S)Nc2ccc3nc(N4CCN(C)CC4)cc(C)c3c2)cc1	-51.1%
CCOC(=O)c1c(NC(=O)CN2CCOCC2)sc2c1CCCC2=O	-6.33%
CN(c1ccc(C(=O)NCc2ccc3c(c2)OCO3)cc1)S(=O)(=O)c1ccccc1	-4.02%
O=C(CSc1nnc(NC(=O)c2ccc(F)cc2F)s1)NC1CCCC1	17.7%
CN(C)CCCN(C(=O)CCSc1ccccc1)c1nc2cc3c(cc2s1)OCO3.Cl	-48.2%
COc1ccc(OCc2cccc(C(=O)Nc3ccc(CN4CCCCC4)cc3)c2)cc1	-72.8%

— PMC4336329 (PLoS ONE, 2015)
